Test results as given in PubChem BioAssay (NCI).
About 83,000 compounds went through this panel and 20% of them were active in at least one assay; those are over-represented in the sample as a whole.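 The test compound was applied at a single concentration to cells in 96-well plates for 48 hours, and percent growth was recorded.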 Activity calls are given as the source filed them.

system: OVCAR-5 ovarian; assay: NCI-60 one-dose screen, 48 h (100 = growth as untreated, 0 = no growth, -100 = all killed); conditions: 10 µM unless noted
Experimental: Growth inhibition of the OVCAR-5 human tumor cell line is measured as a screen for anti-cancer activity. Cells are grown in 96 well plates and exposed to the test compound for 48 hours. Compounds are tested at a single concentration, which is 10^-5 M for most compounds. The reported endpoint is percent growth (GI% or GIPRCNT), where numbers from 0 - 100% represent growth inhibition, and numbers from -100% - 0 represent cell death. For example, a value of 40 represents 60% growth inhibition. A value of 0 means no net growth occurred over the course of the experiment. A value of -40 indicates 40% of cells at the beginning of the experiment died by the end of the experiment. A value of -100 means all cells are dead at the end of the experiment.
NCI-60 Human Tumor Cell Lines Screen was performed using the standard one-dose NCI protocol, which is described in more detail at https://dtp.cancer.gov/discovery_development/nci-60/default.htm.
Compounds with GIPRCNT values below 10 were considered active. Activity score was based on GIPRCNT using the following formula: […]
Score is 0 for GIPRCNT values of 100 or above, 50 for GIPRCNT values of 0, and 100 for GIPRCNT values of -100.

SMILES	growth
COc1cc(-c2csc(NC(=O)c3cc(-n4cnc(C)c4)cc(C(F)(F)F)c3)n2)cc(OC)c1OC	104% (inactive)
O=C(/C=C/c1cn(-c2ccccc2)nc1-c1ccc([N+](=O)[O-])cc1)c1ccc(Cl)cc1	34.2% (inactive)
N#Cc1c(-c2ccc(Cl)cc2)nc(NN=Cc2cccc(O)c2)nc1N1CCOCC1	97.4% (inactive)
Cc1ccc(NC(=S)NNC(=S)NNc2ccccc2)cc1C	105% (inactive)
CC(C)(C)n1cc(-c2ccnc(NCCNS(=O)(=O)c3cccc(F)c3)c2)c(-c2ccccc2)n1	105% (inactive)
CCOc1ccc(NC(=O)CSc2oc(-c3ccccc3)nc2S(=O)(=O)c2ccc(F)cc2)cc1	103% (inactive)
COc1ccc(-c2nc(/C=C3\SC(=NCc4ccccc4)NC3=O)c3ccccn23)cc1	-15% (active)
CN(C)CCCC1(c2ccc(F)cc2)OCc2cc(-c3cncc4ccccc34)ccc21 (stereo not given)	70.5% (inactive)
Nc1c(C(=O)Nc2ccncc2)sc2nc3c(cc12)CCCCCC3	90.7% (inactive)
O=C(O)c1[nH]c(=O)[nH]c(=O)c1[N+](=O)[O-]	126% (inactive)
COc1ccc(-c2nnc(-c3ccc4c(c3)nc(-c3ccncc3)n4C3CCCCC3)o2)cc1	102% (inactive)
COc1ccc(-c2csc(N(C(=O)N3CCN(c4cc5c(cc4F)c(=O)c(C(=O)O)cn5C4CC4)CC3)c3ccccc3)n2)cc1	12.8% (inactive)
CCCCCOc1ccc(C(=O)/C(Br)=C/C(=O)O)cc1	108% (inactive)
COC(=O)c1c2c(c[n+]([O-])c1C)C(=O)C(NCc1ccccc1)=CC2=O	-79.9% (active)
O=C(O)CNC1=C(Cl)C(=O)c2ccccc2C1=O	118% (inactive)
Clc1ccc(CNc2c3ccccc3nc3ccccc23)cc1	50.5% (inactive)
Cc1nc(N2CCOCC2)sc1S(N)(=O)=O	96.5% (inactive)
C=CCc1c(O)c(C(=O)/C=C/c2ccc(Cl)cc2)c(OC)c2ccoc12	100% (inactive)
CCCCCCNC(=O)Oc1ccc(/C(=C(/C)Cc2ccc(OC)cc2)c2ccc(OCCCN(C)C)cc2)cc1	85.3% (inactive)
N#Cc1c(NC(=O)c2ccccc2)sc2c1CCC(=O)C2	22.1% (inactive)

SMILES	growth
CN1CCN(c2ccc(NC(=O)c3cncnc3Nc3ccc(OCc4ccccn4)c(Cl)c3)cc2)CC1	46.4% (inactive)
O=C(c1ccccc1)C1C(=O)N2C(=S)N(c3ccccc3)C(=O)C2C1c1ccc(Cl)cc1 (stereo not given)	102% (inactive)
CCN(CC)CCCN1C(=O)c2c(c(C)c3c(oc4cc(O)ccc43)c2C)C1=O	-77.2% (active)
O=C(Nn1c2c(sc1=Nc1ccccc1)C(=O)c1ccccc1C2=O)c1cc2ccc1CCc1ccc(cc1)CC2	110% (inactive)
CC1Cc2c(Cl)ncnc2N(C)c2ccc(F)cc21 (stereo not given)	99.9% (inactive)
Cc1ccc(Sc2oc(-c3ccc(C)cc3)nc2[P+](c2ccccc2)(c2ccccc2)c2ccccc2)cc1	7.79% (active)
COCCn1cc(-c2nc(-c3cc4cccnc4n3CCOC)cs2)c2cc(OC)ccc21	23.6% (inactive)
Nc1ncnc2c1N=C(c1ccc3c(c1)OCO3)CC(c1cccc(Nc3ccnc4cc(Cl)ccc34)c1)N2 (stereo not given)	97% (inactive)
O=C(NCCCN1CCOCC1)c1cccc(N2C(=O)/C(=C/c3ccc(F)cc3)SC2=S)c1	104% (inactive)
O=C(OCc1ccc2c(Cl)cc(Cl)c(O)c2n1)n1cncn1	81.8% (inactive)
CCCCC(=O)Nc1ncc(Cc2ccc(Cl)cc2)s1	73.9% (inactive)
CCNc1nc(-c2ccc(Cl)c(OC)c2)c(-c2ccnc(NCCCNS(=O)(=O)c3ccc(Cl)cc3)n2)s1	87.6% (inactive)
COc1cc(-n2cc(-c3cc(O)c(C/C=C(\C)CCC=C(C)C)c(O)c3)nn2)cc2c1O[C@]1(C)CC[C@@H](O)C(C)(C)[C@H]1C2	29.6% (inactive)
COc1ccc(C2=Nc3c/c(=C\c4c(O)[nH]c5ccc(Cl)cc45)ccc3=N2)cc1	82.9% (inactive)
COC(=O)c1c2c(c(C)[n+]([O-])c1C)C(=O)C=C(NCc1ccc(Br)cc1)C2=O	-82.8% (active)
COc1ccccc1Nc1nc2c(s1)C1=CC[C@H]3[C@@H]4CC[C@H]([C@H](C)CCCC(C)C)[C@@]4(C)CC[C@@H]3[C@@]1(C)CC2	106% (inactive)
O=[N+]([O-])c1ccc(S(=O)(=O)N2CCN(C3=NS(=O)(=O)c4ccccc4N3c3ccccc3)CC2)cc1	95% (inactive)
CCOC(=O)c1ccc2[nH]c(O)c(C(=Nc3ccc(N(C)C(=O)CN4CCN(C)CC4)cc3)c3ccccc3)c2c1	-14% (active)
COc1cc(-c2nc(SCCC(C)C)nc(Nc3ccccc3Cl)c2C#N)cc(OC)c1OC	89.7% (inactive)
Cc1c(-n2nnc(-c3nc4ccccc4s3)c2N)c(=O)n(-c2ccccc2)n1C	92.8% (inactive)
